Screening data as filed in PubChem.
Compounds with a hit are over-represented: about 3.3% of the library has one in this group of screens.
Tau fibril FP: blocks human tau fibril formation measured by polarization; 0.39% of 280,000 active; P10636; Potency, µM (series often up to 57.7 µM), for inactives: at the top dose activity, negative = inhibition, most hits filed as inhibitors; K18 P301L tau heparin fibrillization, Alexa594 FP, 6 h; further: nearly all actives have a fitted effect of over 55% in size
Target sequence (P10636 561-689 P618L limits assumed): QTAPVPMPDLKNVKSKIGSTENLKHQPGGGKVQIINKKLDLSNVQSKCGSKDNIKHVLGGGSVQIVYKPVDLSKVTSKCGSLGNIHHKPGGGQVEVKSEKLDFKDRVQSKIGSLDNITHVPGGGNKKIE
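Read-out: fluorescence polarization of Alexa 594-labeled tau (0.24 uM), 555 nm excitation, 632 nm emission. Mixtures held 15 uM unlabeled K18 P301L, compound and 20 uM heparin, pH 7 acetate buffer, incubated 6 hr at 37 C.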
Tau ThT inhib: blocks human tau fibril formation measured by thioflavin T. recombinant tau K18 P301L, heparin-induced fibrillization, ThT fluorescence. Potency, µM (titrated, usually from 57.4 µM), without a hit: top-dose activity, negative = inhibition, usual class: inhibitors. 2.1% of 270,000 active. AID 1460; further: nearly all actives have a fitted effect of over 55% in size
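Heparin-induced (20 uM) aggregation of recombinant human K18 P301L tau, 15 uM unlabeled with 0.24 uM labeled, pH 7 acetate buffer, 6 hr at 37 C with compound. Fibrils quantified by 30 uM ThT fluorescence after 1 hr ambient incubation.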
NPSR antagonist: antagonists of human neuropeptide S receptor cAMP signaling; Q6W5P4; CHO-NPSR cells, cAMP TR-FRET, antagonist mode; Potency, µM (highest dose often 38.3 µM), for the others: at the highest dose activity change, negative = inhibition, most hits filed as inhibitors; 1% of 220,000 active; further: nearly all actives have a fitted effect of over 50% in size
Target sequence (Q6W5P4 whole entry, looked up): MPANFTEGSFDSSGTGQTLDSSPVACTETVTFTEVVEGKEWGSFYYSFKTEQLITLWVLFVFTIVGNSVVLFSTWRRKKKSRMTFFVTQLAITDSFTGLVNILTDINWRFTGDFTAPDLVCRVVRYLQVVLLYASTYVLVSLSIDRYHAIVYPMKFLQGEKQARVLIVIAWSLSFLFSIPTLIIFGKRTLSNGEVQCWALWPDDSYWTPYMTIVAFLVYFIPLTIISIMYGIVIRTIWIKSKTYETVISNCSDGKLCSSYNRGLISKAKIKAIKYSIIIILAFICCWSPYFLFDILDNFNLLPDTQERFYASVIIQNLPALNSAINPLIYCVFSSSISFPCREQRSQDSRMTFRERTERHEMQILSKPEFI
Tau fluor cs: counter-screen for tau fibril formation inhibitors; 0.93% of 280,000 active; tau K18 P301L (four-repeat tau fragment) Alexa594 fluorescence, heparin fibrillization; Potency, µM (top dose mostly 57.7 µM), for inactives: at the top dose activity change, negative = decrease; further: nearly all actives have a fitted effect of over 55% in size
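Human K18 P301L tau (15 uM unlabeled plus 0.24 uM Alexa 594-labeled, final) in 100 mM sodium acetate pH 7 was mixed with compound and 20 uM heparin and incubated 6 hr at 37 C.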
Luc counter: Kinase-Glo luciferase inhibition (counter-screen) | Q27757 | Kinase-Glo luciferase, ATP luminescence, 8 min | Potency, µM (top dose mostly 38.3 µM), inactives show at the top dose activity change, negative = inhibition, usual class: inhibitors | 0.28% of 200,000 active | AID 1379; further: nearly all actives have a fitted effect of over 60% in size
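Substrate mix (final 50 mM imidazole pH 7.2, 50 mM KCl, 7 mM MgCl2, 10 uM ATP, 0.01% Tween 20, 0.05% BSA) plus pin-tool compound, then Kinase-Glo detection mix; 8 min ambient, luminescence read.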
* marks the source's active call; other numbers are inactive results; ? = inconclusive; . = no result shown; [ ] = another dose, or the depositor's remark. The call rests on the fitted dose curve; in most records, active means well fitted curve in the direction sought with a large enough effect; inconclusive means small, poorly fitted or top-dose-only effect, or another doubt; inactive means no such curve, though single readings can be large; an effect the other way counts as inactive or inconclusive. On the % scale 0 is the no-effect control and ±100 the full control effect; potency means the concentration at half of the fitted maximal effect.

SMILES | Tau fibril FP | Tau ThT inhib | NPSR antagonist | Tau fluor cs | Luc counter
Cc1cccc(-c2nc(Nc3ccc(N4CCOCC4)cc3)c3ccccc3n2)c1 | ? | ? | -17% | 11µM*[quencher] | -4%
CC1CC(C)CN(C(=O)c2ccc3c(c2NCCO)C(=O)c2ccccc2C3=O)C1 (stereo unspecified) | 10% | 18µM* | -21%[46.1 µM] | ? | -16%
COc1cc2c(cc1OC)C(c1ccc(-c3ccc(Cl)cc3Cl)o1)=NCC2 | 3% | ? | 7.9µM* | -11% | -2%
Cc1nc2c(-c3ccccc3)c(C)nn2c(C)c1CCC(=O)NCc1cccc(Cl)c1 | -6% | 8% | . | -7% | .
Cc1ccc(CN(Cc2ccco2)C(=O)c2oc3c(C)c(C)ccc3c2C)cc1 | 0% | -15% | . | -6% | .
O=C1NN(c2ccccc2)C(=O)/C1=C\c1cccc(OC(=O)c2cccs2)c1 | ? | 16µM* | ? | -25% | 17%
Cc1ccc(-n2ncc3c(Nc4cccc(C)c4)ncnc32)cc1 | -15% | 6% | . | -14% | .
CC(=O)O[C@]1(C(C)=O)CC[C@H]2[C@@H]3C[C@H](C)C4=CC(=O)CC[C@]4(C)[C@H]3CC[C@@]21C | 4% | -13% | 2.5µM* | -8% | -3%
CCOC(=O)C1CCN(C(=O)Nc2ccc3nc(-c4ccco4)c(-c4ccco4)nc3c2)CC1 | ? | 3.2µM* | -21%[46.1 µM] | ? | 1%
Cc1ccc(Cl)cc1NC(=O)Cn1c(=O)n(C(C)C)c(=O)c2oc3ccccc3c21 | -3% | 10% | . | -7% | .
Cc1cc(C)n2nc(/C(C#N)=C/c3ccccn3)c(C#N)c2n1 | ? | 22µM* | -7% | ? | -2%
O=c1oc2ccccc2cc1-c1nc2c(s1)CCCC2 | -12% | ? | ? | -22% | 11µM*
O=C(O)CC/C(=N\Nc1ccc(S(=O)(=O)N2CCOCC2)cc1[N+](=O)[O-])c1cccs1 | 6% | 11µM* | -33% | -17% | .
Cc1cc(O)c2c(c1)C(=O)c1cccc(O)c1C2=O | -1% | ? | 12% | -10% | -1%
CN1CCN(C(=S)c2ccc(-c3cccc(Cl)c3Cl)o2)CC1 | 2% | 14µM* | -26% | -21% | 0%
O=C(O)c1cccc(-c2ccc(/C=N/Nc3ccc([N+](=O)[O-])cc3)o2)c1 | -9% | . | -38% | 16µM*[quencher] | .
CN(C)C(=O)c1ccc(-c2cncnc2NCc2cccs2)cc1 | -7% | -9% | . | -7% | 0%
Cc1cc(=O)[nH]c(N=N/C(=N/Nc2ccccc2C)c2ccccc2)n1 | 0% | ? | -4%[46.1 µM] | ? | ?
C[c-]1[c-](C)[c-](C)[c-](C)[c-]1C.[Fe].c1cc2nccc(N3CCCC3)[c-]2c1 (stereo unspecified) | ? | 32µM* | -25% | ? | .
CN1CCN(c2ncnc3c2[nH]c2ccc(F)cc23)CC1 | 9% | -5% | -5%[46.1 µM] | -5% | 1%
COC(=O)N1C2=C(c3ccccc3[C@@H]1CC(=O)Nc1ccc(Br)cc1)[C@@H]1C(=O)N(c3ccccc3)C(=O)[C@@H]1[C@H](C)C2 | -13%[11.6 µM] | 11%[11.5 µM] | . | -15%[11.6 µM] | -4%[7.66 µM]
CO[C@H]1COC(=O)[C@@H](C)COC(=O)[C@@H](OCc2ccccc2)/C=C\[C@@H]1C | 4%[11.6 µM] | -2%[11.5 µM] | . | -1%[11.6 µM] | .
c1cc(Nc2cccc3nccnc23)c2nccnc2c1 | -3% | 5µM* | -6% | -28% | -6%
Cc1cc(C)cc(Nc2cc(C(=O)NCc3ccccc3)c3ccccc3n2)c1 | ? | -13% | . | 3.5µM*[quencher] | .
CCN(CC)S(=O)(=O)c1cccc(C(=O)N/N=C/c2ccc(O)c(O)c2O)c1 | 8.9µM* | 3.2µM* | -8% | ? | -1%
SMILES | Tau fibril FP | Tau ThT inhib | NPSR antagonist | Tau fluor cs | Luc counter
CC(C)(C)c1ccc(CN2N=Nc3ccccc3S2(=O)=O)cc1 | 7% | ? | 10µM* | -4% | -2%
S=C(Nc1ccc(Cl)cc1)NC1CCCCC1 | -4% | -10% | ? | -30% | .
CCOc1ccc(CNC(=O)c2cnc3sc(N4CCOCC4)nn3c2=O)cc1OC | -10% | -9% | . | -12% | .
COC(=O)CSc1nc2cc(OC)ccc2cc1C#N | 7% | ? | -9%[46.1 µM] | -26% | .
Cc1ccc(-c2nc3ncccn3c2Nc2ccc3c(c2)OCCO3)cc1 | 1% | ? | -16%[46.1 µM] | ? | 16%
COc1cc(OC)c(NC(=O)NCc2cccn2Cc2ccccc2)cc1Cl | -11% | -17% | . | 14µM*[quencher] | .
O=C(Nc1ccc2c(c1)OCCO2)c1cccc2nc3ccccc3nc12 | 5% | 4.5µM* | ? | ? | 1%
Cc1c(C#N)c(O)n(CCO)c(=O)c1N=Nc1ccc(S(N)(=O)=O)cc1 | 1% | 13µM* | -27% | -5% | -8%
CN(CC(=O)Nc1cccc(Cl)c1)S(=O)(=O)c1ccc2[nH]c3c(c2c1)CCCC3 | -10% | -8% | . | 14µM*[quencher] | .
COC(=O)C/C=C\[C@@H](C)[C@@H](/C=N\O[C@@H](C)CN1CCCCc2nc(C)c(C)cc21)OC | 1%[11.6 µM] | -3%[11.5 µM] | . | -2%[11.6 µM] | .
COCc1[nH]nc2c1C(c1ccc(OC)c(OC)c1)C(C#N)=C(N)O2 (stereo unspecified) | -4% | -7% | -14%[7.67 µM] | -3% | 0%
COC(=O)C1=C(C)N(Cc2ccccc2)[C@]23O[C@](C(=O)OC)(C(=O)N2C1c1ccccc1)C1CCCC(=O)C13 (stereo partly specified) | -6%[11.6 µM] | -19%[11.5 µM] | . | -22%[11.6 µM] | .
Cc1[nH]c(N=Nc2ccccc2)nc1N=Nc1ccccc1 | -1% | 3.5µM* | 30% | ? | .
Cc1cccc(-c2nc(CCNC(=O)COc3ccccc3)cs2)c1 | 6% | -16% | . | -2% | .
COc1cc(C(=O)Nc2cccc(S(=O)(=O)N3CCCC3)c2)cc(OC)c1C | -17% | -2% | -57% | ? | .
COc1cc(Cl)c(C)cc1Nc1nc2ccccc2nc1NS(=O)(=O)c1ccccc1 | 7% | ? | . | ? | .
COc1cccc(NC(=O)C2CCN(S(=O)(=O)c3ccc4[nH]c5c(c4c3)CCCCC5)CC2)c1 | -14% | 3% | . | 6.3µM*[quencher] | .
COc1ccc(S(=O)(=O)Nc2cccc(-c3ccc(N4CCCCCC4)nn3)c2)cc1 | -4% | 6% | . | -19% | .
COc1ccc(C2=NNC(=Nc3cc(S(=O)(=O)N(C)C)ccc3C)SC2)c(OC)c1 | -17% | ? | -17% | -16% | .
COc1cc2c(cc1NC(=O)Nc1ccccc1)oc1ccccc12 | -8% | 2% | -25%[46.1 µM] | 7.1µM*[quencher] | 0%
Cc1ccccc1NC(=O)CSc1ccc(-c2ccco2)nn1 | 4% | -8% | 15% | -5% | 2%
Cc1ccc(S(=O)(=O)Nc2cccc3cccnc23)cc1 | -10% | -16% | ? | ? | -6%
Cc1cccc(/C=C2\CCC(=C3SCCCS3)C2=O)c1 | -5% | 1.4µM* | ? | -22% | ?
